Consider 40 compounds from PubChem BioAssay AID488821 (National Center for Advancing Translational Sciences (NCATS), 2010).

Results filed as inconclusive are left out. Calls of active or inactive are those of the source. Calls come from the whole dose curve; as a rule, active = well fitted inhibition curve with a large enough effect; inconclusive = small, poorly fitted or top-dose-only effect, or effect the other way; inactive = flat fitted curve, though single readings scatter.

A short description of the test: Counterscreen Assay for Enhancers of SMN2 Splice Variant Expression: Modulation of SMN1 Expression for Further Probe SAR. The conditions noted are these: HEK293 SMN1-luciferase reporter, luminescence, 30-36 h; series mostly up to 46.1 µM; activity change, negative = inhibition: at the top concentration. From the text: NIH Chemical Genomics Center [NCGC] NIH Molecular Libraries Probe Production centers Network [MLPCN] MLPCN Grant: R03 MH084179-01 Assay Submitter (PI): Elliot Androphy NCGC Assay Overview: Spinal muscular atrophy (SMA) is caused by insufficient levels of the survival motor neuron protein SMN. The SMN locus on chromosome 5q13 contains two inverted copies of SMN called SMN1 and SMN2 which are 99% identical at the amino acid level. SMN1 is a fully functional protein and SMN2 skips exon 7 90% of the time. Skipping of exon 7 produces non-functional protein product. 10% of the SMN2 protein includes exon 7 and is fully functional. In the SMA disease state, mutations in the SMN1 locus are the cause of the disease state. Because only 10% of SMN2 is of the fully functional form, it is not sufficient to overcome the deficiency produced by the loss of the SMN1 product. A therapy that either increases the amount of SMN2 product made increases the inclusion of exon 7 has been proposed for the treatment of SMA. We have designed an assay to identify small molecules that can increase the amount of functional SMN2 product by appending a luciferase reporter gene after the native SMN2 gene, such that inclusion of exon 7 in the expressed product places the luciferase sequence in frame, thus generating functional luciferase enzyme. As a counterscreen for nonspecific modulators of expression, we have run compounds through a similar assay that measures expression of an SMN1-luciferase chimera.
NCGC Assay Protocol Summary: This screen utilizes a luciferase reporter gene assay, combining the promoter with the major portion of the native SMN1 cDNA (exons 1 -7, intron 8 , exon 8 fused to luciferase) stably expressed in HEK293 cells. Compounds that increase luciferase signal presumably enhance expression of the functional SMN1 splice variant. Passaging media contained DMEM w/ glutamax (+phenol red) 10% FCS, 1x pen/strep, 200 ug/ml hygro, 1x sodium pyruvate. Assay media contained DMEM w/ glutamax (-phenol red) 10% FCS, 1x pen strep, 1x pyruvate Sequence, Parameter, Value, Description (1) Cells, 5 uL, 2000 cells/well, 1536 TC treated White solid bottom plate (2) Time, 10-12 hours, 37C 5% CO2 (3) Compound, 23 nl, MLSMR Library (4) Control Compound, 23 nL, Sodium butyrate st 4.5mM (final) conc (5) Time, 30-36 hours, 37C 5% CO2 (6) Reagent, 3 ul, One Glo (TM) from Promega (7) Time, 5-15 minutes, Room temp (8) Detector, Viewlux: luminescent read, 60 second integration, high speed 2x binning Keywords: Spinal muscular atrophy, SMA, SMN2, high throughput screening, MLSMR, MLPCN, NIH Roadmap, qHTS and NCGC
With `CC(=O)C1CCN(c2ncc(-c3cccc(N(C)C)c3)s2)CC1`, the Potency was 12.2 µM (active).

For `O=C(NCCCCc1ccccc1)C1CCN(c2nc(-c3ccc(Br)cc3)cs2)CC1`, the “activity change, negative = inhibition” value was -12.8% (inactive).

Regarding `Cc1ccc(-c2ccnc(N3CCC(C(N)=O)CC3)n2)cc1`, the Potency was 7.72 µM (active).

`CCOc1ccc(-c2csc(N3CCC(C(N)=O)CC3)n2)cc1`: the “activity change, negative = inhibition” value was -16.1% (inactive).

For the compound `CCOC(=O)C1CCN(c2ncc(-c3ccc4c(c3)OCCCO4)s2)CC1`, the Potency was 0.387 µM (active).

For `NC(=O)C1CCN(c2ncc(-c3ccc(Cl)cc3)s2)CC1`, the Potency was 9.72 µM (active).

Turning to `NC(=O)N1CCN(c2nc(-c3ccc(Br)cc3)cs2)CC1`, the “activity change, negative = inhibition” value is -14.2% (inactive).

`Nc1nc(N)c2c(OCC3CCN(Cc4ccccc4F)CC3)cccc2n1`: the Potency is 19.4 µM (active).

For the compound `NC(=O)C1CCN(c2nc(-c3cccc4ccccc34)cs2)CC1`, the “activity change, negative = inhibition” value is -3.85% (inactive).

`NC(=O)C1CCN(c2nc(-c3ccc(Oc4ccccc4)cc3)cs2)CC1`: the “activity change, negative = inhibition” value is -6.89% (inactive).

For the compound `CN(C)c1cccc(-c2nccc(N3CCC(C(N)=O)CC3)n2)c1`, the “activity change, negative = inhibition” value is 14.2% (inactive).

On to `NC(=O)C1CCN(c2ncc(-c3ccc4c(c3)OCO4)s2)CC1`, for which the Potency is 0.972 µM (active).

For the compound `NC(=O)C1CCN(c2ncc(-c3ccc4c(c3)OCCCO4)s2)CC1`, the Potency is 0.487 µM (active).

`CN(C)c1ccc(-c2csc(N3CCC(C(N)=O)CC3)n2)cc1`: the “activity change, negative = inhibition” value is -11.1% (inactive).

`NC(=O)C1CCN(c2nc(-c3cccc(Br)c3)cs2)CC1`: the “activity change, negative = inhibition” value is -9.64% (inactive).

As for `NC(=O)C1CCN(c2ncc(Br)cn2)CC1`, the “activity change, negative = inhibition” value is 9.17% (inactive).

Consider `NC(=O)C1CCN(c2nc(-c3ccc(N)cc3)cs2)CC1`, for which the “activity change, negative = inhibition” value is 7.68% (inactive).

Regarding `NC(=O)C1CCN(c2nc(-c3ccc([N+](=O)[O-])cc3)cs2)CC1`, the “activity change, negative = inhibition” value was -14.7% (inactive).

Take `CN(C)c1cccc(-c2cnc(N3CCC(C(N)=O)CC3)s2)c1`: the Potency is 0.772 µM (active).

As for `Brc1ccc(-c2csc(N3CCC(c4nn[nH]n4)CC3)n2)cc1`, the “activity change, negative = inhibition” value is -18.6% (inactive).

As for `NC(=O)C1CCN(c2ncc(Br)s2)CC1`, the “activity change, negative = inhibition” value is -5.62% (inactive).

Take `O=C(NCc1ccccc1)C1CCN(c2nc(-c3ccc(Br)cc3)cs2)CC1`: the “activity change, negative = inhibition” value is -14.5% (inactive).

On to `CC(C)(C)OC(=O)NC1CCN(c2nc(-c3ccc(Br)cc3)cs2)CC1`, for which the “activity change, negative = inhibition” value was -18% (inactive).

Turning to `NC(=O)C1CCN(c2nccc(-c3ccc(Br)cc3)n2)CC1`, the Potency is 12.2 µM (active).

Consider `CC(C)Oc1cccc(-c2cnc(N3CCC(C(N)=O)CC3)s2)c1`, for which the Potency is 4.87 µM (active).

With `NC(=O)C1CCN(c2ncc(-c3ccc4c(c3)OC(F)(F)O4)s2)CC1`, the Potency is 15.4 µM (active).

Regarding `N#Cc1cccc(-c2csc(N3CCC(C(N)=O)CC3)n2)c1`, the “activity change, negative = inhibition” value was 6.78% (inactive).

`CC(=O)C1CCN(c2ncc(-c3ccc4c(c3)OCCCO4)s2)CC1`: the Potency was 4.87 µM (active).

`NC(=O)C1CCN(c2nc(-c3ccc(OCc4ccccc4)cc3)cs2)CC1`: the “activity change, negative = inhibition” value was -12.4% (inactive).

For the compound `NC(=O)C1CCN(c2nc(-c3cccc([N+](=O)[O-])c3)cs2)CC1`, the “activity change, negative = inhibition” value was 9.79% (inactive).

As to `NC(=O)C1CCN(c2nccc(Cl)n2)CC1`, the “activity change, negative = inhibition” value was -13.7% (inactive).

As for `Cc1ccc(-c2cnc(N3CCC(C(N)=O)CC3)s2)cc1`, the Potency is 2.44 µM (active).

As to `O=C(c1ccco1)N1CCN(c2nc(-c3ccc(Br)cc3)cs2)CC1`, the “activity change, negative = inhibition” value was -26.7% (inactive).

Turning to `NC(=O)C1CCN(c2ncc(-c3cccc(N4CCCCC4)c3)s2)CC1`, the “activity change, negative = inhibition” value is -28.5% (inactive).

`CC(C)(C)c1ccc(-c2csc(N3CCC(C(N)=O)CC3)n2)cc1`: the “activity change, negative = inhibition” value is -21% (inactive).

On to `NC1CCN(c2nc(-c3ccc(Br)cc3)cs2)CC1`, for which the Potency is 19.4 µM (active).

As to `CS(=O)(=O)N1CCN(c2nc(-c3ccc(Br)cc3)cs2)CC1`, the “activity change, negative = inhibition” value is -18.3% (inactive).

In the case of `NC(=O)C1CCN(c2nc(-c3cccc(F)c3)cs2)CC1`, the “activity change, negative = inhibition” value was -5.59% (inactive).

On to `CN(C)c1cccc(-c2ncc(F)c(N3CCC(C(N)=O)CC3)n2)c1`, for which the “activity change, negative = inhibition” value is -14.2% (inactive).

`NC(=O)C1CCN(c2nc(-c3cccc(C(F)(F)F)c3)cs2)CC1`: the “activity change, negative = inhibition” value was 28.5% (inactive).
